Assay results from article PMC7819943, “Rice protein-binding microarrays: a tool to detect cis-acting elements near promoter regions in rice”.
Whole data set: some 68,000 sequences, median “fluorescence intensity (a.u.)” near 9,100, cut for the highest 2% near 16,000. Only a selection was taken, and the highest values are over-represented in it overall.

target: OsWRKY34 (Oryza sativa, UniProt Q0JBA9 1-250); assay: protein-binding microarray (RPBM); PBS, 2% BSA, 51.3 ng/ul salmon testes DNA, 50 uM zinc acetate, 200 nM TF, 25 C, 1 h; high values mean tight binding; settings: protein: recombinant; tags: N-terminal polyhistidine and DsRed monomer fusion (pET32a); label: CyDye5-dUTP incorporated in the synthesized complementary strand; 3' TTTTT single-stranded linker to array surface; dsDNA, one strand shown
How it was run: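 The binding signal is fluorescence intensity per array feature (arbitrary units). Readings came from an Axon 4000B scanner after a washed, 2% BSA-blocked, double-stranded custom Agilent array had been incubated for 1 h at 25 °C with 200 nM protein and 50 µM zinc acetate. The protein was a Ni–NTA-purified transcription factor fused N-terminally to polyhistidine and DsRed, expressed in E. coli BL21-CodonPlus.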

Chain of OsWRKY34 (Q0JBA9 entry or part of it): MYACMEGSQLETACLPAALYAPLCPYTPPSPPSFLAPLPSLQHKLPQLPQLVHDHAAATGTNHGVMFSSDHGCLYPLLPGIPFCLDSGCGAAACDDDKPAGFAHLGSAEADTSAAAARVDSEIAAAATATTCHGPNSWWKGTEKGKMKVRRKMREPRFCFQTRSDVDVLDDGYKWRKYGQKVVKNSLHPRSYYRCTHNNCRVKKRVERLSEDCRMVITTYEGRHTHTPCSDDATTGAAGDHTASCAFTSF

| Sequence | binding signal |
| --- | --- |
| CCCACGCAGATCTCCGCTTTTTCCCGGCGGCAACCACGCCCGGAGTCACCTAGTGCAG | 10200 fluorescence intensity (a.u.) |
| TCATCTCACGCTGTTGACTTTCTCTTTTTTTTTCGGGGAGCGGAGTCACCTAGTGCAG | 18000 fluorescence intensity (a.u.) |
| GCTCAGATTGTTCATCAAGTTTTTCCTCTGTGCTCTGTTTCGGAGTCACCTAGTGCAG | 8890 fluorescence intensity (a.u.) |
| AATTATTTTCATTTGCTAAGTTACTATTTCGCATTTTTTTCGGAGTCACCTAGTGCAG | 8650 fluorescence intensity (a.u.) |
| AGGATCTTTATACACATAGCTACCACAATGGCTACAATTACGGAGTCACCTAGTGCAG | 8130 fluorescence intensity (a.u.) |
| TCGTCTCCGGCCTTTTCTTGCTCTCCTCGTCTTCTTCCTCCGGAGTCACCTAGTGCAG | 13200 fluorescence intensity (a.u.) |
| AAAGTGATGTGGTGGTGGAGTTGTGGGTATATGATTTTATCGGAGTCACCTAGTGCAG | 8790 fluorescence intensity (a.u.) |
| CATCCAAATAGGTTCTTTTAGTTCAATTTTGGGGCAGTTTCGGAGTCACCTAGTGCAG | 9920 fluorescence intensity (a.u.) |
| CCTCGCTCTCCATGGTGGTGGTGGTGGTCAGGTGGTGGGGCGGAGTCACCTAGTGCAG | 18800 fluorescence intensity (a.u.) |
| ATTTTATATGATTTCTTACAGACTTTTTTTATCATTTTACCGGAGTCACCTAGTGCAG | 9760 fluorescence intensity (a.u.) |
| CATATGTATGAGGGTATCTTTGTTTTGGCTTTGGTCCCTTCGGAGTCACCTAGTGCAG | 10200 fluorescence intensity (a.u.) |
| ATGAGTATATATAAGCTTAGTCTCTTTTCTTTTCTTTCTTCGGAGTCACCTAGTGCAG | 8940 fluorescence intensity (a.u.) |
| TCTCTTTCTTTCCTTAACTCTCTTTCTCTACTCTCCACTCCGGAGTCACCTAGTGCAG | 9580 fluorescence intensity (a.u.) |
| AACCTTTCTATAGATTTTTTTTTTTTACAAAAACACATCACGGAGTCACCTAGTGCAG | 11700 fluorescence intensity (a.u.) |
| GCCCGTTGCTCATCTCTCTCATCGTTTATCGCATTAAAATCGGAGTCACCTAGTGCAG | 17900 fluorescence intensity (a.u.) |
| GAAGTGAATAGTAGAGGGTTTTGATGGGTTGGGAAGAGAACGGAGTCACCTAGTGCAG | 11200 fluorescence intensity (a.u.) |
| CCGCCGGCCGCCGTCCTCGCCATCTCCGCCGGCCGCCGTCCGGAGTCACCTAGTGCAG | 8440 fluorescence intensity (a.u.) |
| ATCTTAAGCTGTCCTTTTTCATGCCGAGTCAGAGTTTCATCGGAGTCACCTAGTGCAG | 9130 fluorescence intensity (a.u.) |
| GCATCACTATTCACTCCATGTTCTCTCTTCCTACTCTCCACGGAGTCACCTAGTGCAG | 8250 fluorescence intensity (a.u.) |
| GATGCATTTTTGTCTGGGCGTTGTCCTTGTGGAAGCATCTCGGAGTCACCTAGTGCAG | 10000 fluorescence intensity (a.u.) |
| TTAAATGAGTGTTGACTTTTCGTATAACGTTTGACCATTTCGGAGTCACCTAGTGCAG | 14600 fluorescence intensity (a.u.) |

| Sequence | binding signal |
| --- | --- |
| ATGTCCCTAATTACTGCGTTTTCCATTTTGCTGTTTTTTACGGAGTCACCTAGTGCAG | 16500 fluorescence intensity (a.u.) |
| AAAAAAATCTCGTTGTTACTGTCTATAGATCACTATATTACGGAGTCACCTAGTGCAG | 8570 fluorescence intensity (a.u.) |
| GCCGAGGGCGCCGCCGGCGTCGTCCGAGCTGTGCCGCGCGCGGAGTCACCTAGTGCAG | 8640 fluorescence intensity (a.u.) |
| TACTGGGGAATCGGTGGTGGTGGCGGCGGCGGTGGCGGCGCGGAGTCACCTAGTGCAG | 9690 fluorescence intensity (a.u.) |
| CTCGTGGTCAAATCTGAATATCCGATACTTCCGTTTCAAACGGAGTCACCTAGTGCAG | 8300 fluorescence intensity (a.u.) |
| TATATACTTTCATGGGTCTATATTTATATGTATGTATACACGGAGTCACCTAGTGCAG | 8690 fluorescence intensity (a.u.) |
| GTGCGACGGCGGCGGCGAAGTCAGTCCCCTCCTCGAGGGGCGGAGTCACCTAGTGCAG | 27700 fluorescence intensity (a.u.) |
| GAATGTTGATGCTGTTGATGCATGCACCTGCCGAAGGCCGCGGAGTCACCTAGTGCAG | 9170 fluorescence intensity (a.u.) |
| CACAACTTTTCGTTTTTTATATTTGCACAAATTTTTTAATCGGAGTCACCTAGTGCAG | 8650 fluorescence intensity (a.u.) |
| AGCTGGCTAAATCATATTTCCAAAGTCTCTCTCGTCTCTCCGGAGTCACCTAGTGCAG | 8510 fluorescence intensity (a.u.) |
| GGGAAACCAGGCTATCCTCTTGGTCACTCTGCACCAATTCCGGAGTCACCTAGTGCAG | 10500 fluorescence intensity (a.u.) |
| CGCGCCGGGTGGCGTTGGTGTTGGCGCCGGGGAGGGTCAGCGGAGTCACCTAGTGCAG | 9140 fluorescence intensity (a.u.) |
| TCCGTTTCGTTTTATTTGACACCGTTGACTTTTTAGCACACGGAGTCACCTAGTGCAG | 19500 fluorescence intensity (a.u.) |
| GTTGACTTTTTAGCACGTGTTTGACCGTTCGTCTTATTAACGGAGTCACCTAGTGCAG | 9780 fluorescence intensity (a.u.) |
| GGGGTGGCGGCGGCGGCTGCGCGCGGGCGGTGGCGCGGGGCGGAGTCACCTAGTGCAG | 12000 fluorescence intensity (a.u.) |
| CCCAACCTCGCCGTCGCCGTCGCCGTCGCCGCCGTCTCCGCGGAGTCACCTAGTGCAG | 10000 fluorescence intensity (a.u.) |
| CTGGTAGGATTGCTGCTTGCTTTGCCTTCACGTCATTATCCGGAGTCACCTAGTGCAG | 11200 fluorescence intensity (a.u.) |
| CCGTTTCAAAATATTTGACACCGTTGACTTTTTAGTACGTCGGAGTCACCTAGTGCAG | 26800 fluorescence intensity (a.u.) |
| GTTTGATCCATTACAGCTCCACATATATTGTGAAATCATTCGGAGTCACCTAGTGCAG | 10500 fluorescence intensity (a.u.) |
| TTTTTCTCCCCAGATTGCTGTGCACGGATTTGCCGTAAGACGGAGTCACCTAGTGCAG | 8360 fluorescence intensity (a.u.) |
| CACATCAAATTTATTTTCTCCCAAAATGAGGCGCGCAACACGGAGTCACCTAGTGCAG | 8670 fluorescence intensity (a.u.) |
